Where a structure was tested more than once in an assay, its records may differ in their call. Activity calls are given as the source filed them. How the source made its calls: active means hit-call score of the fitted dose curve at least 0.9, where 1 is the maximum; inactive means score below 0.9.
How the values were obtained:
[1] = biological target: CCAAT/enhancer-binding protein beta (Homo sapiens) (UniProt P17676); assay: ATG_C_EBP_CIS: Attagene CIS-FACTORIAL HepG2 Assay for human CCAAT/Enhancer Binding Protein (C/EBP) beta (AID 2282927); conditions: HepG2 Attagene cis-factorial transcription factor reporter; actives raise or lower the signal
In short: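 Endogenous transcription factor activity in human liver HepG2 cells is inferred from induction of a CEBPB-linked reporter mRNA. Exposure lasts 24 h; activity is fitted in both directions relative to DMSO.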

[2] = ATG_CMV_CIS: Attagene CIS-FACTORIAL HepG2 Assay for human CMV (Internal Marker) (AID 2282928); conditions: HepG2 CMV promoter reporter, transcription factor profiling; actives raise or lower the signal;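 further: endpoint acts as a background internal control marker rather than a target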
In short: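 Cell system: HepG2, transiently transfected multiple reporter units under cis promoters. Exposure: 24 h. Detection: RT-PCR, FAM labeling, HpaI digestion, capillary electrophoresis. Analysis: bidirectional, DMSO baseline.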

[3] = ATG_DR4_LXR_CIS: Attagene CIS-FACTORIAL HepG2 Assay for human Liver X Receptor (LXR), DR4 submotif (AID 2282929); conditions: HepG2 Attagene DR4 cis-reporter, mRNA transcription; actives raise or lower the signal
In short: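 HepG2 cells were transiently transfected with multiple cis-regulated reporter units and dosed for 24 hours. The DR4 reporter mRNA was quantified by RT-PCR, 6-FAM labelling and capillary electrophoresis. Bidirectional fits used DMSO as baseline.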

[4] = biological target: Aryl hydrocarbon receptor (Homo sapiens) (UniProt P35869); assay: ATG_Ahr_CIS: Attagene CIS-FACTORIAL HepG2 Assay for human Aryl Hydrocarbon Receptor (Ahr) (AID 2282930); conditions: HepG2 AhR cis-factorial reporter transcription; actives raise or lower the signal
In short: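 Transient MRTU transfection of HepG2 → 24 h compound exposure → total RNA, oligo(dT) RT → PCR, 6-FAM extension, HpaI cut → CE fluorescence. DMSO = baseline; bidirectional curve fit.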

[5] = ATG_AP_1_CIS: Attagene CIS-FACTORIAL HepG2 Assay for human Activator Protein 1 (AP-1) (AID 2282931); conditions: HepG2 Attagene cis-factorial AP-1 reporter mRNA; actives raise or lower the signal
In short: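 HepG2 cells transiently transfected with cis-element-driven reporter transcription units, dosed for 24 hours. Reporter mRNA measured by RT-PCR, 6-FAM labelling, HpaI digestion and capillary electrophoresis. Bidirectional fitting against DMSO baseline.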

[6] = ATG_BRE_CIS: Attagene CIS-FACTORIAL HepG2 Assay for human Bone Morphogenetic Protein (BMP) Response Element (BRE) (AID 2282933); conditions: HepG2 BMP response element reporter, Attagene transcription factor profiling; actives raise or lower the signal
In short: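 After a 24 h chemical treatment, transiently transfected HepG2 cells were lysed for RNA; reporter transcripts were quantified by fluorescent RT-PCR and capillary electrophoresis, normalised to DMSO.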

[7] = biological target: Retinoic acid receptor alpha (Homo sapiens) (UniProt P10276); assay: ATG_DR5_RAR_CIS: Attagene CIS-FACTORIAL HepG2 Assay for human Retinoic Acid Receptor Alpha (RARE), DR5 submotif (AID 2282934); conditions: HepG2 Attagene cis-factorial RARE DR5 reporter, mRNA; actives raise or lower the signal;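 on AC50: reporter responds to endogenous RAR alpha beta and gamma in HepG2 not RARA alone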
In short: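 Transient MRTU transfection of HepG2; 24 h compound treatment; TriZol RNA, oligo(dT) RT, PCR, FAM labelling, capillary electrophoresis. Bidirectional fit vs DMSO. Endogenous TF activity at DR5 RARE.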

[8] = biological target: Transcription factor E2F1 (Homo sapiens) (UniProt Q01094); assay: ATG_E2F_CIS: Attagene CIS-FACTORIAL HepG2 Assay for human E2F Transcription Factor 1 (AID 2282935); conditions: HepG2 Attagene cis-reporter, E2F reporter RNA transcripts; actives raise or lower the signal
In short: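 Total RNA from 24 h-treated, reporter-transfected HepG2 cells undergoes DNase I treatment, oligo(dT) reverse transcription, PCR and 6-FAM primer extension before capillary electrophoresis.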

[9] = ATG_E_Box_CIS: Attagene CIS-FACTORIAL HepG2 Assay for human Enhancer Box (E-box) (AID 2282936); conditions: HepG2 E-box cis-reporter transcription, actives raise or lower the signal
In short: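 DMSO served as negative control and baseline for bidirectional fitting. Human hepatoma HepG2 cells, transiently transfected with cis-reporter constructs, were dosed 24 h; reporter mRNA read by RT-PCR and capillary electrophoresis.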

[10] = ATG_AP_2_CIS: Attagene CIS-FACTORIAL HepG2 Assay for human Activator Protein 2 (AP-2) (AID 2282932); conditions: HepG2 AP-2 cis-reporter, Attagene transcription factor profiling; actives raise or lower the signal
In short: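 Step one: transient transfection of HepG2 with reporter transcription units. Step two: 24 h chemical exposure. Step three: RNA extraction, RT-PCR, labelled fragment analysis by capillary electrophoresis; DMSO serves as baseline.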

Measured: AC50

Retinoic acid receptor alpha (Homo sapiens), sequence (P10276 whole entry, looked up): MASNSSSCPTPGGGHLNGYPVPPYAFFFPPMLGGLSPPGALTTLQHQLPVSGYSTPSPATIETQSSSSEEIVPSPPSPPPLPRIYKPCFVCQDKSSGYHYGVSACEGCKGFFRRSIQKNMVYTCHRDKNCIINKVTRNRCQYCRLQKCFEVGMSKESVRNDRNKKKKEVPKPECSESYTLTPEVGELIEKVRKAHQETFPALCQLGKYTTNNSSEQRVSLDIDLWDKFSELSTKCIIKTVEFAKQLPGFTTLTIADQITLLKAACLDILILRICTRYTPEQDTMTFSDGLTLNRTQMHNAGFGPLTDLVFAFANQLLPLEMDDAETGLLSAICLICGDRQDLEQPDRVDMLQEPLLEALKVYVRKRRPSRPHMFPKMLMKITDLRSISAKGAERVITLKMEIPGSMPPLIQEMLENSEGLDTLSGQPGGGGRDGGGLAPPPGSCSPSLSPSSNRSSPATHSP
Transcription factor E2F1 (Homo sapiens), sequence (Q01094 whole entry, looked up): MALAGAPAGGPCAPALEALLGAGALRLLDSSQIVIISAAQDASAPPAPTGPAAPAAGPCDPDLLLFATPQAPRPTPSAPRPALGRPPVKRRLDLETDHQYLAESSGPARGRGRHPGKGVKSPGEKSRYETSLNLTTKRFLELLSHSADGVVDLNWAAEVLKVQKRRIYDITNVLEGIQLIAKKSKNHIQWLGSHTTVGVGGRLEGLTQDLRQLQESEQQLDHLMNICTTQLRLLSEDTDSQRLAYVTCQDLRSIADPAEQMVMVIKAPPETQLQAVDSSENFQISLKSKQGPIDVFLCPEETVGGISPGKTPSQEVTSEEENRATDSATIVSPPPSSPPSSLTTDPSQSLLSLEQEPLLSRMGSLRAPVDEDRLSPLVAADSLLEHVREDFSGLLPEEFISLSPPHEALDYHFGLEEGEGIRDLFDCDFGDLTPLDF
CCAAT/enhancer-binding protein beta (Homo sapiens), sequence (P17676 whole entry, looked up): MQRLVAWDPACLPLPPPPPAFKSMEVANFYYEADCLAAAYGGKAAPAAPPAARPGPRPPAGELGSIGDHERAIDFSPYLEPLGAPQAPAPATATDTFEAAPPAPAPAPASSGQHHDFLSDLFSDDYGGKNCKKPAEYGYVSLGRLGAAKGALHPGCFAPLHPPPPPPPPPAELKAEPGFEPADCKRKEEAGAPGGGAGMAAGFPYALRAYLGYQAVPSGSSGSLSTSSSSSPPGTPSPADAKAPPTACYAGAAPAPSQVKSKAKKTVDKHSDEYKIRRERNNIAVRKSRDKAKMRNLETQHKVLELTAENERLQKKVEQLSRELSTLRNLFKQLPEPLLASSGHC
Aryl hydrocarbon receptor (Homo sapiens), sequence (P35869 whole entry, looked up): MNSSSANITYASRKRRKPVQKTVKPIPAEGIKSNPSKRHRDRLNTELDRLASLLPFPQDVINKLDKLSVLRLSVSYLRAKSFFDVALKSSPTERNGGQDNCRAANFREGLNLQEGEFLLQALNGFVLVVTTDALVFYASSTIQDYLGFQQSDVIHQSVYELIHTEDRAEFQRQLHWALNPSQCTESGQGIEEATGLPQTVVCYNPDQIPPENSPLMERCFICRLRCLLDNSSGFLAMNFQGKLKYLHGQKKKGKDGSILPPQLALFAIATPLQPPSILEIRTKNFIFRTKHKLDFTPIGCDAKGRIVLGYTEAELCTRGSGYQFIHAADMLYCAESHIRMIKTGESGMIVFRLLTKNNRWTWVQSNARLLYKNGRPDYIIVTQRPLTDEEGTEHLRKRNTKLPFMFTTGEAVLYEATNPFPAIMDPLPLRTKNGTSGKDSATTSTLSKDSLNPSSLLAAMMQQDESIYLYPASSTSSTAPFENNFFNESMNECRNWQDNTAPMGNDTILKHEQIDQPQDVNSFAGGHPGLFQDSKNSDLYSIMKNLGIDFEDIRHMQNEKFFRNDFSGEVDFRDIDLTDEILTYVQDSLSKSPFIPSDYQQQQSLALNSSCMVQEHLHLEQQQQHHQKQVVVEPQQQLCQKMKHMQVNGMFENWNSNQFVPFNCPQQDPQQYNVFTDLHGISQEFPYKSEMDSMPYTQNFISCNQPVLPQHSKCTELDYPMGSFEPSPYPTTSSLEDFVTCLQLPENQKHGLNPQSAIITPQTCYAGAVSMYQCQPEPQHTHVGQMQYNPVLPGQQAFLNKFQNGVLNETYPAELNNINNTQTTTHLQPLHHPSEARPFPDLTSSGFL

O=C(O)C(F)(F)C(F)(F)C(=O)O
not listed: [10]
inactive: all other assays above

NNC(N)=S
not listed: [10]
inactive: all other assays above

Oc1ccccc1Br
not listed: [10]
inactive: all other assays above

CCCCN(CC)C(=O)SCCC
not listed: [10]
inactive: all other assays above

O=C(O)C1C(C(=O)O)C2(Cl)C(Cl)=C(Cl)C1(Cl)C2(Cl)Cl (centres undefined)
not listed: [7]
inactive: all other assays above

CCCCc1ccccc1
not listed: [7]
inactive: all other assays above

C=C(C)C(=O)OCC1CO1 (centres undefined)
inactive: all assays above

Cc1ccc(N)cc1N
active: [4] 5.24 µM
not listed: [7]
inactive: all other assays above

O=C(O)C(F)(F)OC(F)(F)C(F)(F)OC(F)(F)F
not listed: [10]
inactive: all other assays above

CSC(C)(C)C=NO
not listed: [7]
inactive: all other assays above

OCC(F)(F)OC(F)(F)C(F)(F)OC(F)(F)C(F)(F)OC(F)(F)F
inactive: [1] | [2] | [3] | [4] | [5] | [10] | [6] | [7] | [8] | [9]
active: [3] 80.8 µM

COP(=O)(O)OC
inactive: all assays above

CCCCCCCc1ccc(O)cc1
inactive: all assays above

Cc1ccc2c(c1N)C(=O)c1ccccc1C2=O
active: [4] 4.15 µM | [5] 150 µM
inactive: all other assays above

O=[N+]([O-])c1cc(Cl)ccc1Cl
not listed: [10]
inactive: all other assays above

CCOP(=S)(OCC)SCS(=O)(=O)CC
not listed: [10]
inactive: all other assays above

CN(C)C(=O)Cl
not listed: [10]
inactive: all other assays above

Nc1ccc([N+](=O)[O-])cc1Cl
inactive: all assays above

Cc1ccc([N+](=O)[O-])cc1C
not listed: [10]
inactive: all other assays above

Cc1c([N+](=O)[O-])cc2c(c1[N+](=O)[O-])C(C)(C)CC2(C)C
active: [2] 100 µM | [6] 100 µM | [7] 2.78 µM
inactive: all other assays above

CC(C)(C)N(NC(=O)c1ccc(Cl)cc1)C(=O)c1ccccc1
inactive: all assays above

CCOc1ccc(C(C)(C)COCc2cccc(Oc3ccccc3)c2)cc1
not listed: [7]
inactive: all other assays above

N#Cc1ccc(O)cc1
inactive: all assays above

CCOP(=O)(O)C(N)=O
inactive: all assays above

COP(N)(=S)OC
inactive: all assays above

CCOP(=S)(NC(C)C)Oc1ccccc1C(=O)OC(C)C (centres undefined)
active: [3] 26.5 µM
inactive: all other assays above

CCOP(=S)(OCC)SCSCC
not listed: [7]
inactive: all other assays above

CCCCN(CCCC)N=O
not listed: [7]
inactive: all other assays above

CCOC(=O)c1ccccc1N
inactive: all assays above

CC(C)(C)c1ccccc1OP(=O)(Oc1ccccc1)Oc1ccccc1
active: [1] 14.8 µM | [2] 100 µM | [3] 27.1 µM | [5] 116 µM
inactive: all other assays above

CC(Cc1ccc(OCC(=O)O)cc1)NCC(O)c1csc(C(F)(F)F)n1 (centres undefined)
not listed: [7]
inactive: all other assays above

O=c1ssc(Cl)c1Cl
active: [1] 53.4 µM | [3] 52.7 µM
not listed: [10]
inactive: all other assays above

COCCOCCO
inactive: all assays above

c1nc[nH]n1
not listed: [7]
inactive: all other assays above

CC(C)CBr
inactive: all assays above

CO/N=C(/C(=O)OC)c1ccccc1COc1ccccc1C
active: [2] 23.2 µM | [4] 22.9 µM | [5] 8.54 µM | [6] 27.7 µM | [7] 5.62 µM | [9] 100 µM
inactive: [1] | [3] | [10] | [8]

Oc1ccc(I)cc1
not listed: [10]
inactive: all other assays above

CC(O)C(F)(F)C(F)(F)F (centres undefined)
inactive: all assays above

O=C(O)C(F)(F)OC(F)(F)C(F)(F)OC(F)(F)C(=O)O
not listed: [10]
inactive: all other assays above

Nc1ccc(Sc2ccc(N)cc2)cc1
active: [4] 19.4 µM
not listed: [3]
inactive: all other assays above

N#Cc1cc([N+](=O)[O-])ccc1N
active: [4] 2.51 µM
not listed: [3] | [10]
inactive: all other assays above

CCOC(=O)c1ccccc1C(=O)OCC
not listed: [3] | [4]
inactive: all other assays above

CC1(C)CN=C(NN=C(/C=C/c2ccc(C(F)(F)F)cc2)/C=C/c2ccc(C(F)(F)F)cc2)NC1
active: [1] 3.09 µM | [6] 16.7 µM | [9] 13.7 µM
not listed: [3]
inactive: all other assays above

c1cc2c3c(cccc3c1)CC2
not listed: [3]
inactive: all other assays above

Cn1[nH]nnc1=S
not listed: [3] | [10]
inactive: all other assays above

ClC1=C(Cl)C2(Cl)C3C(Cl)C(Cl)CC3C1(Cl)C2(Cl)Cl (centres undefined)
inactive: [1] | [10] | [6] | [8]
active: [2] 48.8 µM | [3] 18.1 µM | [5] 48.1 µM | [7] 1.27 µM | [9] 52.3 µM

CCCCN(CCCC)SN(C)C(=O)Oc1cccc2c1OC(C)(C)C2
active: [3] 100 µM
not listed: [7] | [10]
inactive: all other assays above

ClC(Cl)(Cl)c1ccccc1
not listed: [3] | [7] | [10]
inactive: all other assays above

COP(=O)(CCC(=O)NCO)OC
not listed: [3] | [10]
inactive: all other assays above

O=NN1CCCC1
not listed: [3]
inactive: all other assays above

Cc1cccc(N)c1
not listed: [7] | [10]
inactive: all other assays above

CCN(CC)C1CCCCC1
not listed: [3]
inactive: all other assays above
